{"source": "paper PMC11208138", "assay_in_all_cases": "cross-link between two proteins; cross-linking mass spectrometry", "key": {"[1]": {"target": "PHD finger-like domain-containing protein 5A (UniProt Q7RTV0)", "sequence (Q7RTV0 whole entry, the tested form may be a part)": "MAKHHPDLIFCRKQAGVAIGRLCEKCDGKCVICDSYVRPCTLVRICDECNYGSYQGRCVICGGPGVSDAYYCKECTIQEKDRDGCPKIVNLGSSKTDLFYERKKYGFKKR"}, "[2]": {"target": "Small nuclear ribonucleoprotein Sm D2 (UniProt P62316)", "sequence (P62316 whole entry)": "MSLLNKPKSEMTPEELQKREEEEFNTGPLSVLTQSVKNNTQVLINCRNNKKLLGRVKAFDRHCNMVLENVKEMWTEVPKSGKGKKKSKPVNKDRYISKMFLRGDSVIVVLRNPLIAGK"}, "[3]": {"target": "Splicing factor 3B subunit 5 (UniProt Q9BWJ5)", "sequence (Q9BWJ5 whole entry)": "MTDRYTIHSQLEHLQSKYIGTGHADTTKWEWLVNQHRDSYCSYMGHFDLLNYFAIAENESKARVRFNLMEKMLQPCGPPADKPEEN"}, "[4]": {"target": "THO complex subunit 4 (UniProt Q86V81)"}}}
{"substance": "Splicing factor 3B subunit 1, O75533", "values": [{"measurement": "listed as a hit", "setting": "[1]", "result": "yes"}]}
{"substance": "Small nuclear ribonucleoprotein F, P62306", "values": [{"measurement": "listed as a hit", "setting": "[2]", "result": "yes"}]}
{"substance": "PHD finger-like domain-containing protein 5A, Q7RTV0", "values": [{"measurement": "listed as a hit", "setting": "[3]", "result": "yes"}]}
{"substance": "Enhancer of rudimentary homolog, P84090", "values": [{"measurement": "listed as a hit", "setting": "[4]", "result": "yes"}]}
